HSF1 activator: increases HSF-1 driven luciferase reporter signal; NIH3T3-HGL HSF-1 luciferase reporter, MG132, 8 h; 100% = twice DMSO control signal; activation, % at 9 µM; 1.7% of 300,000 active;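 active = mean replicate activation of at least 50% with a set share of replicates each reaching 50%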;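 note: 0% = median of the neutral control wells and 100% = twice that signal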
TLR4-MyD88 BLA: inhibitors of human TLR4-MyD88 binding; O00206+Q99836; HeLa CL3-4 TLR4/MyD88 BLA complementation, FRET ratio; inhibition, % at 8.4 µM; 0.18% of 200,000 active; AID 861; in the data active = inhibition above about 25%;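 note: 0% = vehicle and 100% = reference inhibitor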
NOD2-RIPK2 inh: inhibitors of human NOD2-RIPK2 interaction | O43353 | CHO BLA complementation NOD2-RIPK2, CCF4 ratio | inhibition, % at 4.98 µM | 0.38% of 360,000 active | AID 624267; in the data active = inhibition above about 21%;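 note: 0% = vehicle only and 100% = reference blocker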
HSF1 inh: HSF1 inhibition. NIH3T3-HGL HSE-luciferase, MG132-induced, luminescence 8 h; hits give low values. 0.77% of 300,000 active. activity change, negative = inhibition, % at 7.5 µM (by protocol);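 active = more than half of replicate wells show activity change below -50%, luminescence cut by over half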;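 note: luciferase reports HSF-1 transcriptional activity via heat shock element; 0% = median of DMSO wells and -100% = zero luminescence signal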
TLR9-MyD88 inh: TLR9-MyD88 interaction inhibition. Q9NR96+Q99836. CHO BLA complementation TLR9-MyD88, CCF4 FRET ratio. inhibition, % at 4.98 µM. 0.21% of 340,000 active;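 active = inhibition above the mean over all tested compounds plus 3 SD, cut at about 21% in these data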;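 note: 0% = DMSO only wells and 100% = clavulanate BLA inhibitor control wells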
An asterisk follows results filed as active. In the library only some 2.4% were active in any assay of this set; here they are far more common.

How did O=C(CN(Cc1ccccc1Cl)S(=O)(=O)c1ccc(Cl)cc1)N/N=C/c1ccc(C(=O)O)cc1 do in these assays?
HSF1 activator: -89; NOD2-RIPK2 inh: -4; HSF1 inh: -86*; TLR9-MyD88 inh: -7

Results for CC1CC(C)CN(C(=O)c2cc3cc(Br)cc(Br)c3o2)C1 (stereo not drawn) ?
HSF1 activator: 67*; TLR4-MyD88 BLA: 0; NOD2-RIPK2 inh: -3; HSF1 inh: 34; TLR9-MyD88 inh: 0

Results for CCOC(=O)c1c(NC(=O)CNCCO)sc(C)c1C ?
HSF1 activator: -8; TLR4-MyD88 BLA: -3; NOD2-RIPK2 inh: -9; HSF1 inh: 2; TLR9-MyD88 inh: -11

How did Cc1cccc(OCc2nnc(SCC(=O)NCc3ccc4c(c3)OCO4)o2)c1 do in these assays?
NOD2-RIPK2 inh: -11; TLR9-MyD88 inh: 1

What do the screens show for `O=C1/C(=C\c2ccccc2)CCC/C1=C/c1ccccc1`?
NOD2-RIPK2 inh: -2; TLR9-MyD88 inh: -6

What do the screens show for `O=C(CCCc1ccccc1)N1CCc2ccccc21`?
HSF1 activator: 59*; TLR4-MyD88 BLA: 4; NOD2-RIPK2 inh: -7; HSF1 inh: 30; TLR9-MyD88 inh: 1

What do the screens show for `CCOc1ccc2nc(SCC(=O)Nc3ccc4c(c3)OCCO4)[nH]c2c1`?
HSF1 activator: -7; TLR4-MyD88 BLA: 1; NOD2-RIPK2 inh: -1; HSF1 inh: 5; TLR9-MyD88 inh: 5

Results for Cc1ccc(-c2cc(C(=O)NC3CCCCC3)no2)cc1 ?
HSF1 activator: -4; NOD2-RIPK2 inh: -4; HSF1 inh: 3; TLR9-MyD88 inh: -3

What do the screens show for `COc1ccc(OC(=O)c2cccc(S(=O)(=O)N3CC(C)OC(C)C3)c2)cc1` (stereo not drawn)?
NOD2-RIPK2 inh: 5; TLR9-MyD88 inh: -4

How did Cn1c(=O)c(/C=C/c2ccc(F)cc2)nc2ccccc21 do in these assays?
HSF1 activator: 60*; TLR4-MyD88 BLA: -13; NOD2-RIPK2 inh: -8; HSF1 inh: 46; TLR9-MyD88 inh: -6

Results for COc1ccc(C)cc1N(CC(=O)N1CCCCCC1)S(=O)(=O)c1ccc(C)cc1 ?
HSF1 activator: -17; NOD2-RIPK2 inh: 2; HSF1 inh: 7; TLR9-MyD88 inh: -1

What do the screens show for `Cc1ccc(S(=O)(=O)c2c(C(=O)c3ccccc3)cnc3cc4c(cc23)OCCO4)cc1`?
HSF1 activator: -74; TLR4-MyD88 BLA: -1; NOD2-RIPK2 inh: -11; HSF1 inh: -66*; TLR9-MyD88 inh: 2

How did CC(=O)NC(c1ccccc1)c1nc(-c2ccc(C)c(C)c2)cs1 (stereo not drawn) do in these assays?
NOD2-RIPK2 inh: -1

Results for Cc1ccc(S(=O)(=O)N(C)C)cc1NC(=S)NC(C)CCCC(C)C (stereo not drawn) ?
HSF1 activator: 57*; TLR4-MyD88 BLA: 1; NOD2-RIPK2 inh: 0; HSF1 inh: 18; TLR9-MyD88 inh: -2

Results for CCN1C(=O)c2cccc3c(S(=O)(=O)Nc4ccncc4)ccc1c23 ?
HSF1 activator: -8; TLR4-MyD88 BLA: 12; NOD2-RIPK2 inh: 4; HSF1 inh: 2; TLR9-MyD88 inh: 9

How did CCOC(=O)c1cnc(SCCc2ccccc2)nc1N do in these assays?
HSF1 activator: 88*; TLR4-MyD88 BLA: -3; NOD2-RIPK2 inh: -2; HSF1 inh: 54; TLR9-MyD88 inh: 10

What do the screens show for `Cn1cccc1/C=C1\SC(=O)N(c2ccccc2)C1=O`?
HSF1 activator: 65*; TLR4-MyD88 BLA: -2; NOD2-RIPK2 inh: -7; HSF1 inh: 24; TLR9-MyD88 inh: -12

Results for c1ccc(-c2nc(C3CCCCC3)no2)cc1 ?
HSF1 activator: 9; TLR4-MyD88 BLA: -11; NOD2-RIPK2 inh: 3; HSF1 inh: 0; TLR9-MyD88 inh: 7

Results for O=C(COC(=O)c1cc(Br)ccc1O)NC12CC3CC(CC(C3)C1)C2 ?
NOD2-RIPK2 inh: -18; TLR9-MyD88 inh: 8

Results for O=C(NCCC1CCCCN1S(=O)(=O)c1ccccc1)C(=O)Nc1ccccc1F (stereo not drawn) ?
HSF1 activator: 10; NOD2-RIPK2 inh: 4; HSF1 inh: 7; TLR9-MyD88 inh: -1

How did COc1cccc(Oc2ccc(C(F)(F)F)cc2NC(=O)CN2C(=O)NC3(CCCC3)C2=O)c1 do in these assays?
NOD2-RIPK2 inh: -4; TLR9-MyD88 inh: 6

Results for Cc1cccc(NS(=O)(=O)c2ccc(C)c(C(=O)NNC(=O)c3csc(N4CCOCC4)n3)c2)c1 ?
NOD2-RIPK2 inh: 4; TLR9-MyD88 inh: -6

How did CC(C)c1ccc(C2NC(=O)c3ccccc3O2)cc1 (stereo not drawn) do in these assays?
HSF1 activator: 71*; NOD2-RIPK2 inh: -9; HSF1 inh: 35; TLR9-MyD88 inh: 2

What do the screens show for `O=C(O)CCCCCCCCCCCNC(=O)NC12CC3CC(CC(C3)C1)C2`?
NOD2-RIPK2 inh: 8; TLR9-MyD88 inh: 13

How did CCOC(=O)c1c(C)[nH]c(C)c1S(=O)(=O)N1CCC(c2ccccc2)C1 (stereo not drawn) do in these assays?
HSF1 activator: 23; NOD2-RIPK2 inh: -19; HSF1 inh: 12; TLR9-MyD88 inh: -2

What do the screens show for `Cc1ccc(C)c(NC(=O)c2cc(-c3cc(C)ccc3O)n[nH]2)c1`?
HSF1 activator: 92*; NOD2-RIPK2 inh: 7; HSF1 inh: 48; TLR9-MyD88 inh: -9

What do the screens show for `CCOC(=O)C(CCc1ccccn1)c1ccccc1` (stereo not drawn)?
NOD2-RIPK2 inh: -7; TLR9-MyD88 inh: -3

How did CCc1ccc(C2=NNC(=Nc3cccc(S(=O)(=O)N(C)C)c3)SC2)cc1 do in these assays?
HSF1 activator: -78; TLR4-MyD88 BLA: 0; NOD2-RIPK2 inh: -1; HSF1 inh: -77*; TLR9-MyD88 inh: 2

What do the screens show for `Nc1nonc1N/N=C/c1c(O)ccc2ccccc12`?
HSF1 activator: 62*; TLR4-MyD88 BLA: -10; NOD2-RIPK2 inh: -3; HSF1 inh: 26; TLR9-MyD88 inh: -10

What do the screens show for `CC12CCC(=O)C=C1CCC1C2CCC2(C)C(c3csc(N)n3)CCC12` (stereo not drawn)?
NOD2-RIPK2 inh: 7; TLR9-MyD88 inh: -14

What do the screens show for `CCOc1ccccc1CNCCN1CCOCC1`?
HSF1 activator: 58*; TLR4-MyD88 BLA: -1; NOD2-RIPK2 inh: -6; HSF1 inh: 14; TLR9-MyD88 inh: 4

How did COc1cccc(OC)c1C(=O)NCCNc1nc2cc(C)cc(C)c2cc1C#N do in these assays?
NOD2-RIPK2 inh: 0

What do the screens show for `O=C(Nc1ccc2oc(=O)ccc2c1)c1cc2ccccc2o1`?
HSF1 activator: 46; TLR4-MyD88 BLA: 7; NOD2-RIPK2 inh: -12; HSF1 inh: 29; TLR9-MyD88 inh: -2

How did COc1ccc(/C=C/C(=O)c2cccc(-n3cnnn3)c2)cc1O do in these assays?
HSF1 activator: 57*; NOD2-RIPK2 inh: -1; HSF1 inh: 27; TLR9-MyD88 inh: -7

How did CCSc1ncc(Cl)c(C(=O)Nc2ccccc2C)n1 do in these assays?
HSF1 activator: 55*; NOD2-RIPK2 inh: 4; HSF1 inh: 10; TLR9-MyD88 inh: -2

Source: PubChem
